Values without a mark were called inactive. Results filed as inconclusive are left out. Calls of active or inactive are those of the source. Unless noted, calls come from the whole dose curve.

Assay [1] in a line: Nuclear factor erythroid 2-related factor 2/antioxidant responsive element (Nrf2/ARE) small molecule agonists: qHTS cell viability counter screen in human keratinocytes (AID 1919968; active = well fitted curve in the direction sought with a large enough effect in the repeat runs; an effect the other way counts as inactive or inconclusive; note: nearly all actives have a fitted effect of over 55% in size; note: potency is the fitted concentration of half-maximal effect). Put shortly:
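Stably transfected HaCaT (KeratinoSens), 1,500/well. Test agents in DMSO were applied for 23 h, 37 C/5% CO2. CellTiter-Fluor was incubated 1 h before the fluorescence read.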
(In general: qHTS replaces the single test concentration by a dilution series.)

Assay [2] is described as follows: Nuclear factor erythroid 2-related factor 2/antioxidant responsive element (Nrf2/ARE) small molecule agonists: luciferase reporter gene qHTS assay in human keratinocytes (AID 1919969). Note: nearly all actives have a fitted effect of over 35% in size. Note: potency is the fitted concentration of half-maximal effect.
For assay [3], the target named is Gonadotropin-releasing hormone receptor (Homo sapiens) (UniProt P30968). The experiment in a line: Human gonadotropin-releasing hormone receptor (GnRHR) small molecule agonists, calcium flux assay in GnRHR-HEK293 cells (AID 1920063). Note: nearly all actives have a fitted effect of over 35% in size. Put shortly:
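Stable human GnRHR HEK293 line. 18 h plating, then calcium dye for 1 h at 37 C. Agonist-mode compound addition from DMSO stocks; fluorescence monitored 3 min.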

In assay [4] the target is KiSS-1 receptor (Homo sapiens) (UniProt Q969F8). Put plainly: Human kisspeptin (KISS1R) small molecule agonists, calcium flux assay in KISS1R-HEK293 cells (AID 1920064; active = well fitted curve in the direction sought with a large enough effect in the repeat runs; an effect the other way counts as inactive or inconclusive). The method, boiled down: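 After overnight (18 h) culture at 37 C/5% CO2, human KISS1R-HEK293 cells received calcium dye for 1 h, then test compound; emission at 540 nm (excitation 480 nm) was tracked for 3 min.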
KiSS-1 receptor (Homo sapiens), sequence (Q969F8 whole entry, looked up): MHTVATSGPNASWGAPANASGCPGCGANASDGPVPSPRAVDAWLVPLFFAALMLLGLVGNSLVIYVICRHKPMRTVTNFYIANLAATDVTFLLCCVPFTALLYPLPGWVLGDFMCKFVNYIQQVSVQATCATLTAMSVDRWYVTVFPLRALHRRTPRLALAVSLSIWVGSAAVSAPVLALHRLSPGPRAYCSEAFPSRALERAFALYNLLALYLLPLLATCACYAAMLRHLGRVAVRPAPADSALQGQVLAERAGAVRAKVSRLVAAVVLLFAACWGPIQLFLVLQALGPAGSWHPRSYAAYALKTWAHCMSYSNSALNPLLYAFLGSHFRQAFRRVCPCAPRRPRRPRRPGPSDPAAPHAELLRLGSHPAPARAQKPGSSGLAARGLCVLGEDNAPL
In general terms: Calcium flux is commonly read through the fluorescence of an indicator in the cells.

The nature of assay [5]: G protein-coupled receptor (GPCR) small molecule agonists, calcium flux assay: HEK293 wild type cell line counter screen (AID 1920065). The method, boiled down: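 Following 18 h incubation at 37 C/5% CO2, plates got calcium dye for 1 h; compounds, ATP or DMSO were then pinned in and fluorescence followed kinetically (480/540 nm).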
A short description of assay [6]: p53 small molecule agonists, cell-based qHTS assay with human liver microsomes (AID 1963577).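 Note: p53 response element beta-lactamase reporter cells with liver microsomes plus NADPH.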 The method, boiled down: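 With metabolic activation: human liver microsomes (0.5 mg/mL final) plus NADPH (0.5 mg/mL final) added alongside compounds to p53RE-bla cells; 16 h 37 C exposure; beta-lactamase read by LiveBLAzer fluorescence.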
The nature of assay [7]: p53 small molecule agonists, cell-based qHTS assay with rat liver microsomes (AID 1963578). The method, boiled down:
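Metabolic activation by rat liver microsomes and NADPH, each 0.5 mg/mL final, added right after compounds to p53RE-bla reporter cells (4,000/well, plated 5 h earlier). 16 h at 37 C, then LiveBLAzer substrate for 2 h at room temperature in the dark; fluorescence read-out.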

The nature of assay [8]: p53 small molecule agonists, cell-based qHTS assay with rat liver microsomes: qHTS cell viability counter screen (AID 1963580). Note: nearly all actives have a fitted effect of over 45% in size. The method, boiled down:
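Cytotoxicity counter screen: intracellular ATP read by CellTiter-Glo luminescence in the p53 reporter wells. HCT-116 p53RE-bla cells were treated for 16 h at 37 C alongside rat liver microsomes and NADPH, each 0.5 mg/mL final.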

Assay [9] in a line: p53 small molecule agonists, cell-based qHTS assay: qHTS cell viability counter screen (AID 1963581). Note: nearly all actives have a fitted effect of over 45% in size. Note: potency is the fitted concentration of half-maximal effect. The method, boiled down:
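qHTS counter screen: 16 h compound exposure at 37 C of p53RE-bla HCT-116 cells (4,000 per well, seeded 5 h prior), cell viability by ATP luminescence.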

Assay [10] in a line: p53 small molecule agonists, cell-based qHTS assay (AID 1963582; active = well fitted activation curve with a large enough effect in the signal ratio in the repeat runs, not every such curve was filed as active; the % refers to the signal ratio). Put shortly: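 Measured: fluorescence from cleaved LiveBLAzer substrate. System: p53RE-bla cells, 16 h compound treatment at 37 C, 2 h substrate step at room temperature.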
In assay [11] the target is 5-hydroxytryptamine receptor 2A (Homo sapiens) (UniProt P28223). The experiment in a line: 5-hydroxytryptamine receptor 2A (HTR2A) small molecule antagonists, cell-based qHTS assay (AID 1963586). Note: nearly all actives have a fitted effect of over 45% in size. Note: potency is the fitted concentration of half-maximal effect. Put shortly: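 CHO cells stably expressing human HTR2A were plated for 18 h at 37 C, then loaded with calcium dye for 1 h. Compounds were preincubated 5 min at room temperature before DOI (4 nM solution) was added. Kinetic fluorescence was read for 3 min.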
5-hydroxytryptamine receptor 2A (Homo sapiens), sequence (P28223 whole entry, looked up): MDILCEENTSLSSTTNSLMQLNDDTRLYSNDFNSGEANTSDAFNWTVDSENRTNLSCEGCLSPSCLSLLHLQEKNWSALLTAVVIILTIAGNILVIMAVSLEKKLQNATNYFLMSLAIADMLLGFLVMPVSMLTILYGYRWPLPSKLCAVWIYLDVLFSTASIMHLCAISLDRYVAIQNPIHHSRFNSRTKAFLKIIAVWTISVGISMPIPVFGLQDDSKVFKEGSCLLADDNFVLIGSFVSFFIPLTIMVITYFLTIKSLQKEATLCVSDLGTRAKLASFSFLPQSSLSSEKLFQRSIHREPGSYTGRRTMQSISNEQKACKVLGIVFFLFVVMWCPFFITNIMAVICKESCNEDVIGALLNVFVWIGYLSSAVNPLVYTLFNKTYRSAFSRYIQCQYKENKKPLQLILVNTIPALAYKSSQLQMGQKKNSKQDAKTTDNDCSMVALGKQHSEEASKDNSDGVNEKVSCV

For assay [12] the target is unchanged. Put plainly: 5-hydroxytryptamine receptor 2A (HTR2A) small molecule agonists, cell-based qHTS assay (AID 1963587). Note: nearly all actives have a fitted effect of over 30% in size. Note: potency is the fitted concentration of half-maximal effect. Put shortly: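 Kinetic calcium-flux fluorescence (2 min, 1 sec intervals) after compound addition in agonist mode. HTR2A-CHO cells were cultured 18 h, then dye-loaded 1 h at 37 C.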
The target in assay [13] is Muscarinic acetylcholine receptor M1 (Homo sapiens) (UniProt P11229). Put plainly: Cholinergic receptor muscarinic 1 (CHRM1) small molecule antagonists, cell-based qHTS assay (AID 1963588). Note: nearly all actives have a fitted effect of over 40% in size. Note: potency is the fitted concentration of half-maximal effect. The method, boiled down: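 Compounds were tested at 15 concentrations in three independent runs. Dye-loaded CHRM1-CHO cells were exposed 5 min at room temperature before stimulation by acetylcholine added at 50nM. Intracellular calcium was read kinetically on FDSS for 3 min.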
Muscarinic acetylcholine receptor M1 (Homo sapiens), sequence (P11229 whole entry, looked up): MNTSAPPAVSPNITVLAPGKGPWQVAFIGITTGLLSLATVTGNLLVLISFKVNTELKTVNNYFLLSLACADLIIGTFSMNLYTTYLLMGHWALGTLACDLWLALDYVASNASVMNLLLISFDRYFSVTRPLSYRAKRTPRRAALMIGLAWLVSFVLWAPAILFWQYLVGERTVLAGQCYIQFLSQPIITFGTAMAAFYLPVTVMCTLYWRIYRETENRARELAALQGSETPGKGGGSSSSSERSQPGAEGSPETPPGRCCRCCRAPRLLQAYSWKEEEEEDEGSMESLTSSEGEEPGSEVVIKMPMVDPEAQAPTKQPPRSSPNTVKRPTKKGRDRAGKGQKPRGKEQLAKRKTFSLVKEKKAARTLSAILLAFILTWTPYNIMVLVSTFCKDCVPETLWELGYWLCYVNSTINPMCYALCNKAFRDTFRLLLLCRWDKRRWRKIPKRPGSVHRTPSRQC

Assay [14] has the same target. The experiment in a line: Cholinergic receptor muscarinic 1 (CHRM1) small molecule agonists, cell-based qHTS assay (AID 1963589). Note: nearly all actives have a fitted effect of over 35% in size. Put shortly:
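Kinetic fluorescence (1 s intervals) of calcium-sensitive dye in human M1 CHO cells after compound addition; cells pre-incubated 18 h at 37 C/5% CO2 and dye-loaded 1 h.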

A short description of assay [15]: cAMP Responsive Elements (CRE) small molecule agonists, cell-based qHTS assay (AID 1963590). Put shortly:
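Test agents in DMSO were incubated 3 h at 37 C/5% CO2 with CRE-bla HEK 293T cells seeded 18 h earlier; LiveBLAzer B/G FRET substrate was added and read after 2 h at room temperature.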

A short description of assay [16]: cAMP Responsive Elements (CRE) small molecule antagonists, cell-based qHTS assay (AID 1963591; active = well fitted inhibition curve with a large enough effect in the signal ratio in the repeat runs, not every such curve was filed as active; the % refers to the signal ratio). Put shortly: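 Reporter line CRE-bla HEK 293T in dialyzed-FBS DMEM; cells preincubated 18 h, treated 3 h with compound plus NKH477 (0.25 uM final); LiveBLAzer FRET, 2 h RT.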
Assay [17] addresses Beta-2 adrenergic receptor (Homo sapiens) (UniProt P07550). The experiment in a line: Adrenergic beta2 receptor (ADRB2) small molecule antagonists, cell-based qHTS assay (AID 1963592). Note: series mostly up to about 92 µM; nearly all actives have a fitted effect of over 50% in size. The method, boiled down:
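Assay format: CHO-ADRB2 cells, 18-20hr seeding at 37C/5% CO2, then compound plus 1nM isoproterenol agonist mix for 0.5hr RT. Homogeneous time-resolved fluorescence cAMP detection after 1hr, expressed as 665/615 nm ratio.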

Assay [18] concerns the target D(2) dopamine receptor (Homo sapiens) (UniProt P14416). The experiment in a line: Dopamine D2 receptor (DRD2) small molecule agonists, cell-based qHTS assay (AID 1963594). Note: nearly all actives have a fitted effect of over 35% in size. Put shortly: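 cAMP accumulation in DRD2-HEK293 cells measured by HTRF after 1 h detection; compounds added 10 min before NKH477 (200nM […]) forskolin-analogue stimulation, 30 min at room temperature, with Ro20-1724 present at 0.1 mM final.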

Assay [19] has the same target. The experiment in a line: Dopamine D2 receptor (DRD2) small molecule antagonists, cell-based qHTS assay (AID 1963595; active = well fitted inhibition curve with a large enough effect in the signal ratio in the repeat runs, with a control signal flat; the % refers to the signal ratio; note: potency is the fitted concentration of half-maximal effect). Put shortly:
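Readout: HTRF cAMP, cAMP-d2 competing with cellular cAMP for anti-cAMP cryptate, read after 1 h. Cells: DRD2-HEK293. Conditions: 0.1 mM Ro20-1724, 12 nM quinpirole, 200 nM NKH477, 30 min RT.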

Assay [20] is described as follows: p53 small molecule agonists, cell-based qHTS assay with human liver microsomes: qHTS cell viability counter screen (AID 1963579). Note: nearly all actives have a fitted effect of over 45% in size. The method, boiled down: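 Metabolic activation used human liver microsomes and NADPH, both 0.5 mg/mL final, over 16 hours at 37 C on p53RE-bla cells (4,000/well). Cytotoxicity measured by CellTiter-Glo luminescence, 30 min at room temperature.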
% is set by controls: 0 for no effect and ±100 for the full control effect.

D(2) dopamine receptor (Homo sapiens), sequence (P14416 whole entry, looked up): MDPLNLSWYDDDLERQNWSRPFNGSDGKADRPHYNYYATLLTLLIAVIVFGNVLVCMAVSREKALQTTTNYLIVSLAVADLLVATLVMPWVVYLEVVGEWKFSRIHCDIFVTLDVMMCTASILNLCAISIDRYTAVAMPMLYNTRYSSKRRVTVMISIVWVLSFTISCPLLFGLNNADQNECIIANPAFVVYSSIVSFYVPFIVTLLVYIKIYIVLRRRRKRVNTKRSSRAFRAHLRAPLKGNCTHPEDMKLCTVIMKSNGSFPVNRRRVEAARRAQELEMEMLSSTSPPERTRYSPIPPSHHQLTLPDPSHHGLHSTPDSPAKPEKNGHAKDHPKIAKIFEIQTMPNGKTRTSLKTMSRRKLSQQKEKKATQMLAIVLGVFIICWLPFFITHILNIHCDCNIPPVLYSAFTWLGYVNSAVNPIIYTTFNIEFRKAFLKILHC
Gonadotropin-releasing hormone receptor (Homo sapiens), sequence (P30968 whole entry, looked up): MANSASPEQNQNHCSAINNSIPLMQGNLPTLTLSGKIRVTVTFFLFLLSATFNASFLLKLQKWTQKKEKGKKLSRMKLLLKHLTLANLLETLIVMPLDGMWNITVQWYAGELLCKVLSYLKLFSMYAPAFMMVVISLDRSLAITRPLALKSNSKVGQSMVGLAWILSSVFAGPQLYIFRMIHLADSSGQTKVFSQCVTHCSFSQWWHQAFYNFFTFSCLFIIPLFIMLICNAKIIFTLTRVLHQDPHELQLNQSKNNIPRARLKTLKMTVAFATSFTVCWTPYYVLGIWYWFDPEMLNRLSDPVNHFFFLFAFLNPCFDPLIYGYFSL
Beta-2 adrenergic receptor (Homo sapiens), sequence (P07550 whole entry, looked up): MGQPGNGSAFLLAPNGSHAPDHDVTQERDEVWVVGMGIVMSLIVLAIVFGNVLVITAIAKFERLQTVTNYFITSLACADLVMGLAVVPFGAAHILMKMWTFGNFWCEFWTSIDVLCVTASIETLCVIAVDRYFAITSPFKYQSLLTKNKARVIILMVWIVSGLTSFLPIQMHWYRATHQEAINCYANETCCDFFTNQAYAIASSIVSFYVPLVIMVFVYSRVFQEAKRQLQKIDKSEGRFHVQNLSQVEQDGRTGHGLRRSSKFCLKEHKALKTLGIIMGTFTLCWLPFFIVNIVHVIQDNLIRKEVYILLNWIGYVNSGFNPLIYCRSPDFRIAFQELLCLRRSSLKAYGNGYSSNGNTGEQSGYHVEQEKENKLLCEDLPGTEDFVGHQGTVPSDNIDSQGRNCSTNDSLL

Consider `CCCCCCC(CCCCCCCCCCC(=O)OCC(COC(C)=O)OC(C)=O)OC(C)=O` (stereo not given), for which the Potency entry in [1], in [2], in [3], in [6], in [7] and in [8] was “inactive” throughout. The Potency result in assay [9], in [10], in [11], in assay [12], in assay [13] and in assay [14] was “inactive” each time. Moreover, the Potency entry in assay [15], in assay [16], in [17], in assay [18] and in assay [19] was “inactive” in each case. The outcome in assay [4] and in assay [5] was inactive.

In the case of `CCOC(=O)O[C@H](C)OC(=O)c1ccc2c(c1)cc(C(=O)NC1CCN(C(C)C)CC1)n2Cc1cc(-c2ccc(Cl)s2)on1`, the Potency in assay [1] was 11.4 µM (active); in assay [9], 38.1 µM (active); in assay [19], 50.9 µM (active). Also, the Potency entry in assay [2], in assay [3], in [6], in assay [7], in assay [20] and in assay [11] was “inactive” each time. In addition, the Potency result in assay [12] and in [14] was “inactive” each time. In addition, the result in assay [4] and in assay [5] was inactive.

Consider `CC/C(=C\C(=N/O)C(N)=O)C(C)[N+](=O)[O-]` (stereo not given), for which the Potency result in assay [1], in [2], in assay [3], in [6], in assay [7] and in assay [8] was “inactive” each time. In addition, the Potency entry in [9], in assay [10], in assay [11], in [12], in assay [13] and in assay [14] was “inactive” in each case. Further, the Potency result in assay [15], in assay [16], in assay [17], in [18] and in assay [19] was “inactive” throughout. Besides, the result in [4] and in assay [5] was inactive.

Take `FC(F)(F)C(F)(F)C(F)(F)C(F)(F)C(F)(F)C(F)(F)C(F)(F)C(F)(F)C(F)(F)C(F)(F)F`: the activity change, negative = cytotoxicity in [1] is 2.36% [at 8.39 µM]; in assay [20], 2.89% [at 5.99 µM]. The activity, positive = activation in assay [2] was -2.47% [at 8.39 µM]. Further, the activity change in assay [3] is 0.129% [at 5.22 µM, hits give high values]. The activation in assay [4] is -3.4% [at 6.97 µM]; in [5] it was -1.63% [at 5.23 µM]; in [6] it was 0.0412% [at 5.99 µM]; in assay [7], -3.19% [at 5.99 µM]; in [10] it was -0.0202% [at 5.99 µM]; in assay [12] it was 9.84% [at 7.02 µM]. The activation in assay [14] is -0.0294% [at 6.97 µM]; in assay [18] it was -0.702% [at 8.39 µM]. Besides, the activity, negative = inhibition in [13] is 8.35% [at 5.58 µM]. The activity change, negative = inhibition is -8.96% [at 8.39 µM] in assay [16], 4.67% [at 8.39 µM] in assay [17] and 10.1% [at 8.38 µM] in assay [19].

Take `C=CC(=O)OCC(Br)CBr` (stereo not given): the Potency entry in [1], in assay [3], in assay [6], in [7], in assay [20] and in [9] was “inactive” in each case. Besides, the Potency entry in assay [11], in assay [12], in assay [14], in assay [15], in assay [16] and in assay [17] was “inactive” each time. Besides, the Potency result in [18] and in [19] was “inactive” throughout. Moreover, the Potency in assay [2] was 68.6 µM (active). For the same molecule, the outcome in [4] and in assay [5] was inactive.

For the molecule `COc1ccccc1N1CCN(CCCCNC(=O)c2ccc(-c3ccc(C(C)=O)cc3)cc2)CC1`, the Potency result in [1], in [2], in assay [3], in assay [6], in [7] and in [20] was “inactive” throughout. In addition, the Potency result in assay [10], in assay [14], in assay [15] and in assay [18] was “inactive” each time. Besides, the outcome in [4] and in [5] was inactive. For the same molecule, the Potency in assay [11] was 0.326 µM (active); in [12], 0.0535 µM (active); in assay [13], 1.03 µM (active).

With `O=C(OCC(COC(=O)c1ccccc1)(COC(=O)c1ccccc1)COC(=O)c1ccccc1)c1ccccc1`, the Potency entry in assay [1], in [2], in [3], in assay [6], in assay [7] and in assay [20] was “inactive” throughout. The Potency result in assay [9], in [12], in assay [13], in assay [14], in assay [16] and in assay [17] was “inactive” throughout. Moreover, the Potency result in assay [18] and in [19] was “inactive” throughout. Moreover, the result in assay [4] and in [5] was inactive.

(Values after PubChem BioAssay (Tox21).)
